From ChEMBL document CHEMBL1961873, “Compounds: GSK PKIS; Assays: Nanosyn kinase panel” (2012) come the findings set out here.

Molecules are shown by their SMILES.

Test [1] has as its target T1, Inhibitor of nuclear factor kappa-B kinase subunit epsilon (Homo sapiens) (UniProt Q14164).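 Further: reported values are averaged percent inhibition figures against human IKKε.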
T1 sequence (whole entry): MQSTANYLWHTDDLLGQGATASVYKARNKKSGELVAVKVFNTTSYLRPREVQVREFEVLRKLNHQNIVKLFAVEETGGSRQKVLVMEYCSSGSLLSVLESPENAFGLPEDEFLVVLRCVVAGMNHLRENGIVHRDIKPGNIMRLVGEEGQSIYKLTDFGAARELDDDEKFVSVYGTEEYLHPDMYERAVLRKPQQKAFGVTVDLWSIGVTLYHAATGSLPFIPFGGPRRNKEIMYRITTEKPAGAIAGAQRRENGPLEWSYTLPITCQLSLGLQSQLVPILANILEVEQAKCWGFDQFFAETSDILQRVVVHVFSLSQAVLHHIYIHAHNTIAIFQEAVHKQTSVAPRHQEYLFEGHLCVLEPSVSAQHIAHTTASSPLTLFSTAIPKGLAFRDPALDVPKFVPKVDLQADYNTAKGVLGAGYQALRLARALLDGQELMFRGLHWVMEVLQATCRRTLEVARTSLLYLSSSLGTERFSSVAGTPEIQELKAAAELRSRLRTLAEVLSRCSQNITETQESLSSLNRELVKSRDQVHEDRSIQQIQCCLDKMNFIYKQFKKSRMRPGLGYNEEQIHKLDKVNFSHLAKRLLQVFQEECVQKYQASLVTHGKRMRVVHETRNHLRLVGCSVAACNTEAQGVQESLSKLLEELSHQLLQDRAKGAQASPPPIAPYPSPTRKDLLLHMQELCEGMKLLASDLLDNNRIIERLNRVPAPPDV
Conditions: at 1 µM.

Test [2] deals with T2, Serine/threonine-protein kinase Nek1 (Homo sapiens) (UniProt Q96PY6).
T2 sequence (whole entry): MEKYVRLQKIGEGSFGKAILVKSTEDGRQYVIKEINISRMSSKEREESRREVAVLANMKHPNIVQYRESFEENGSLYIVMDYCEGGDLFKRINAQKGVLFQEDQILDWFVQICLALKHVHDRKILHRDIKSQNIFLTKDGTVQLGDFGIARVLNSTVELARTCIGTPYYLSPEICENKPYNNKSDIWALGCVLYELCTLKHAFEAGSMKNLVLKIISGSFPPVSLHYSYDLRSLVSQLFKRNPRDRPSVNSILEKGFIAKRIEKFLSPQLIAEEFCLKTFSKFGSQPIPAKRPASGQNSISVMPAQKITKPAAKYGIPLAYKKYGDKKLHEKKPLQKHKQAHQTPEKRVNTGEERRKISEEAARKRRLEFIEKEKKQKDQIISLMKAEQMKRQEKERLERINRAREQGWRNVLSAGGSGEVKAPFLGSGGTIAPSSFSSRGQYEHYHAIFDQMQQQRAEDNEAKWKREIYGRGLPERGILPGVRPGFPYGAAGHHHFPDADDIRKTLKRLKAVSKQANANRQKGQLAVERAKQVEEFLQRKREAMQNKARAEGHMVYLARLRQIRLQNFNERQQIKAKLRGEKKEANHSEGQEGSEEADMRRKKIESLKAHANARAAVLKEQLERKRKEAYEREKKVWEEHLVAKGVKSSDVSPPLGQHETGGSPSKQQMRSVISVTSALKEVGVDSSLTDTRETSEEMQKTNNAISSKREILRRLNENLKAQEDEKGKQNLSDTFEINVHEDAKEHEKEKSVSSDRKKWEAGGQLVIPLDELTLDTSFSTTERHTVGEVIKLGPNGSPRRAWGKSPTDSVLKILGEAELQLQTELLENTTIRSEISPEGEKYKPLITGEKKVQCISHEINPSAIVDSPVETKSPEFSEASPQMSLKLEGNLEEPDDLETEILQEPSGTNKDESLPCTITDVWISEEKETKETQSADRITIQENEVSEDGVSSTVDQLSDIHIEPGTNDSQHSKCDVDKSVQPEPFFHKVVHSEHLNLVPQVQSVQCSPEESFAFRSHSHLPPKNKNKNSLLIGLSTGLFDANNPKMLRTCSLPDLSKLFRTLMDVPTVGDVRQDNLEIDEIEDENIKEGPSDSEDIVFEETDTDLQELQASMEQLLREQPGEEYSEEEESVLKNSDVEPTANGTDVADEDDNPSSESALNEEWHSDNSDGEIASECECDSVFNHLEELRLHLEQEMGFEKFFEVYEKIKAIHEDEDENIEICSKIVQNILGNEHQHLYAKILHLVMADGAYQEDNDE
Particulars: at 0.1 µM.

Test [3] addresses T2, Serine/threonine-protein kinase Nek1 (Homo sapiens). Conditions: at 1 µM.
Test [4] addresses T3, Serine/threonine-protein kinase Nek2 (Homo sapiens) (UniProt P51955).
T3 sequence (whole entry): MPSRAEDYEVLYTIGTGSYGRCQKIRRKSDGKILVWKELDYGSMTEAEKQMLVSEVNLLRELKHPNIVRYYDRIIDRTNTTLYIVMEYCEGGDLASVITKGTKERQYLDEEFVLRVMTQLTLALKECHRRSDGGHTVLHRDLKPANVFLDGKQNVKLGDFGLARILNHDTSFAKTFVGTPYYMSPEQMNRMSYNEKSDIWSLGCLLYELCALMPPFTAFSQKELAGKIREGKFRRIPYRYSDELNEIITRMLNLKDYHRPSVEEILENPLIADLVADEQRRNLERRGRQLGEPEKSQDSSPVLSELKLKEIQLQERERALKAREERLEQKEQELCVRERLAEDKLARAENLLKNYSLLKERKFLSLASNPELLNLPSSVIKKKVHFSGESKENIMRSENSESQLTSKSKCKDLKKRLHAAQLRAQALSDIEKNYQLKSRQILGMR
Conditions: at 0.1 µM.

Test [5] has as its target T3, Serine/threonine-protein kinase Nek2 (Homo sapiens). Particulars: at 1 µM.
Test [6] concerns the target Serine/threonine-protein kinase Nek6 (Homo sapiens) (UniProt Q9HC98). Particulars: at 0.1 µM.
The target is the same in test [7]. Particulars: at 1 µM.
Test [8] concerns the target Serine/threonine-protein kinase Nek7 (Homo sapiens) (UniProt Q8TDX7). Conditions: at 0.1 µM.
The target is the same in test [9]. Conditions: at 1 µM.
For test [10], the target named is T4, Serine/threonine-protein kinase Nek9 (Homo sapiens) (UniProt Q8TD19).
T4 sequence (whole entry): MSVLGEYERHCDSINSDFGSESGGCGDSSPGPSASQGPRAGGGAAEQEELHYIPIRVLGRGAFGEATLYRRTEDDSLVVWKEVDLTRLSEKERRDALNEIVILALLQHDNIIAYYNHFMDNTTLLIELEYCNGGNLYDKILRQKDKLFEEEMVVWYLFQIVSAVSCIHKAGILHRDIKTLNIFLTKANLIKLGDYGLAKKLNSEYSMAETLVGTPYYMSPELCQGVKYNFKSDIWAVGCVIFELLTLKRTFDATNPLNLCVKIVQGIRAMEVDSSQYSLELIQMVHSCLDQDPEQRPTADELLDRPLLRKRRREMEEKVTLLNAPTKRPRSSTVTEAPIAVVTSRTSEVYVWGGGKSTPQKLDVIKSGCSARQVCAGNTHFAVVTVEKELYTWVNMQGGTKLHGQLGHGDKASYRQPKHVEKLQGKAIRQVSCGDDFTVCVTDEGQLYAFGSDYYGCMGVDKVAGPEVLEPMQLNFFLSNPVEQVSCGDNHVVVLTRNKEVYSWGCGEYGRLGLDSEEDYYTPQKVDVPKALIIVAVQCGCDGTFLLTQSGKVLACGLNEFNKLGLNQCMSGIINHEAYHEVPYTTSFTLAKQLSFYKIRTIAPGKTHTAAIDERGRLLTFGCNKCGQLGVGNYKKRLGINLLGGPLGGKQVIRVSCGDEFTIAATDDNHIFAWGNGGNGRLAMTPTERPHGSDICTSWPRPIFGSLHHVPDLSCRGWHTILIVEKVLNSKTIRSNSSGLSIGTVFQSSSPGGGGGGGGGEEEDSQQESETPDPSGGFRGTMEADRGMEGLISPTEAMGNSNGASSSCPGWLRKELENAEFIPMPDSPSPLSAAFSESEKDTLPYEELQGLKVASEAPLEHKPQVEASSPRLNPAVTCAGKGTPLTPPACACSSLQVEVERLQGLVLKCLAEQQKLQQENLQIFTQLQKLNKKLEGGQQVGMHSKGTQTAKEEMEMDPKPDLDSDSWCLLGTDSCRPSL
Conditions: at 0.1 µM.

The target in test [11] is T4, Serine/threonine-protein kinase Nek9 (Homo sapiens). Particulars: at 1 µM.
In test [12] the target is Serine/threonine-protein kinase PLK1 (Homo sapiens) (UniProt P53350). Conditions: at 0.1 µM.
Test [13] shares this target. Conditions: at 1 µM.
The target of test [14] is T5, Dual specificity protein kinase TTK (Homo sapiens) (UniProt P33981).
T5 sequence (whole entry): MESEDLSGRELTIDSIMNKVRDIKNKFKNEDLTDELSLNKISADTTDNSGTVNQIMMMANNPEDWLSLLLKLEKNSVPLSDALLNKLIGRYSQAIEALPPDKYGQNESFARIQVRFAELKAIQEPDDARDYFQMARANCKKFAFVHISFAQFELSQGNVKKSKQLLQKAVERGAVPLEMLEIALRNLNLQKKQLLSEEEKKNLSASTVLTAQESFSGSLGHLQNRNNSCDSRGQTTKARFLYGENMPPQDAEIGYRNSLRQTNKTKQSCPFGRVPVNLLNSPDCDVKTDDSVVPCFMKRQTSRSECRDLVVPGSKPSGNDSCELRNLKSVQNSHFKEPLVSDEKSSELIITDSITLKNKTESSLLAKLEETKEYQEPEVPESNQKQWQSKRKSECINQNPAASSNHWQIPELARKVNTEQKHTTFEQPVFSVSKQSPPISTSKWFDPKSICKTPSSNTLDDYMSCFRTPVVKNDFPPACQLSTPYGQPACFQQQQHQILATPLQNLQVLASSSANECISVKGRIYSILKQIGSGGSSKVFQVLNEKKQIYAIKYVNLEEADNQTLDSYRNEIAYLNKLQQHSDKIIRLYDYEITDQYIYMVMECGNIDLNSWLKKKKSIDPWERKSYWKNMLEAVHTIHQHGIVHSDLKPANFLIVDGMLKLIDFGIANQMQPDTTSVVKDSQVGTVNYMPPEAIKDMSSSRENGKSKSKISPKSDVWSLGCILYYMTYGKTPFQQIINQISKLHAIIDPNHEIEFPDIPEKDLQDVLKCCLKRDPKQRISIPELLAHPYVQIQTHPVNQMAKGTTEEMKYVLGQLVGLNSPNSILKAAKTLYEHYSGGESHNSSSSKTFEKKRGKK
Conditions: at 0.1 µM.

Test [15] deals with T6, Receptor-type tyrosine-protein kinase FLT3 (Homo sapiens), P36888 [D835Y].
T6 sequence (whole entry): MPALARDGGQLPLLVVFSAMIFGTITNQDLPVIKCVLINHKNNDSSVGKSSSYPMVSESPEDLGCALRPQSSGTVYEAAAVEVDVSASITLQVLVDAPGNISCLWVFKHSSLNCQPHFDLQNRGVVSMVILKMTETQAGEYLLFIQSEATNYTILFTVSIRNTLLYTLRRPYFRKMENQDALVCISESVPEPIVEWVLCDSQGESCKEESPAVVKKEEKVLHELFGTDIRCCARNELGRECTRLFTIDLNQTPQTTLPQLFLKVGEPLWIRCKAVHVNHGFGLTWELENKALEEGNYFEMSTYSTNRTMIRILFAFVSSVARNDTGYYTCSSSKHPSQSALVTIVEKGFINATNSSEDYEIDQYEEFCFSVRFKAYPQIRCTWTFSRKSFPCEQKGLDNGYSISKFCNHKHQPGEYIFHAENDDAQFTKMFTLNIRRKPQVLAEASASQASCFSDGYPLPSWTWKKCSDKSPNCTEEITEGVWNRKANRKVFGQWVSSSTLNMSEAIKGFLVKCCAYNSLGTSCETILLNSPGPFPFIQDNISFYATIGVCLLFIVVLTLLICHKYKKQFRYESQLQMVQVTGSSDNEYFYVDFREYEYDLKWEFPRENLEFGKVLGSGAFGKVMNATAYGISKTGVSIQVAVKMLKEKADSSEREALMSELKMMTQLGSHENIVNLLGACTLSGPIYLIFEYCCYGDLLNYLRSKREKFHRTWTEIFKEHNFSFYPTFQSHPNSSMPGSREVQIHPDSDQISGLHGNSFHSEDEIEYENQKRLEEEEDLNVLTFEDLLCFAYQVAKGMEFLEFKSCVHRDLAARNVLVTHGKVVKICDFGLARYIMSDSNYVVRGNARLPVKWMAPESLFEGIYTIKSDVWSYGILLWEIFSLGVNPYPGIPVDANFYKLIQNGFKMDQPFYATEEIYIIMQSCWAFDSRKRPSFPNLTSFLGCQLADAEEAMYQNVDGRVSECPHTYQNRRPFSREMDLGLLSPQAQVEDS
Conditions: at 1 µM.

The target of test [16] is Vascular endothelial growth factor receptor 3 (Homo sapiens) (UniProt P35916). Conditions: at 0.1 µM.
Test [17] shares this target. Conditions: at 1 µM.
For test [18], the target named is Macrophage colony-stimulating factor 1 receptor (Homo sapiens) (UniProt P07333). Conditions: at 0.1 µM.
For test [19] the target is unchanged. Particulars: at 1 µM.
In test [20] the target is Tyrosine-protein kinase Fyn (Homo sapiens) (UniProt P06241). Particulars: at 0.1 µM.
Chain of Tyrosine-protein kinase Fyn (Homo sapiens) (P06241 2-537 limits assumed): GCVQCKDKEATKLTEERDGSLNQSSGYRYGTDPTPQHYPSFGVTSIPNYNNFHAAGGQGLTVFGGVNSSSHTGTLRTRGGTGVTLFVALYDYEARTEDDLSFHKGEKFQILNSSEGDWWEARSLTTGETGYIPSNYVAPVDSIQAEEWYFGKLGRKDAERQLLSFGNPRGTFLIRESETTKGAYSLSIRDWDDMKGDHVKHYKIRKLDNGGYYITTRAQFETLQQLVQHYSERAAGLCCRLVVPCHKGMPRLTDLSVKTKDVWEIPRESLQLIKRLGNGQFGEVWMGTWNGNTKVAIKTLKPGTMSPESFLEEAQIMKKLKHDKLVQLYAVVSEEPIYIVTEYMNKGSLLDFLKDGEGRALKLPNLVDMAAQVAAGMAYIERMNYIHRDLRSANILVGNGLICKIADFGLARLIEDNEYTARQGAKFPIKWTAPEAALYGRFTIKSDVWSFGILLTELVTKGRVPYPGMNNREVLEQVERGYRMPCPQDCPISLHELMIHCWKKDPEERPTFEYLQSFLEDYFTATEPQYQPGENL

Chain of Macrophage colony-stimulating factor 1 receptor (Homo sapiens) (P07333 whole entry): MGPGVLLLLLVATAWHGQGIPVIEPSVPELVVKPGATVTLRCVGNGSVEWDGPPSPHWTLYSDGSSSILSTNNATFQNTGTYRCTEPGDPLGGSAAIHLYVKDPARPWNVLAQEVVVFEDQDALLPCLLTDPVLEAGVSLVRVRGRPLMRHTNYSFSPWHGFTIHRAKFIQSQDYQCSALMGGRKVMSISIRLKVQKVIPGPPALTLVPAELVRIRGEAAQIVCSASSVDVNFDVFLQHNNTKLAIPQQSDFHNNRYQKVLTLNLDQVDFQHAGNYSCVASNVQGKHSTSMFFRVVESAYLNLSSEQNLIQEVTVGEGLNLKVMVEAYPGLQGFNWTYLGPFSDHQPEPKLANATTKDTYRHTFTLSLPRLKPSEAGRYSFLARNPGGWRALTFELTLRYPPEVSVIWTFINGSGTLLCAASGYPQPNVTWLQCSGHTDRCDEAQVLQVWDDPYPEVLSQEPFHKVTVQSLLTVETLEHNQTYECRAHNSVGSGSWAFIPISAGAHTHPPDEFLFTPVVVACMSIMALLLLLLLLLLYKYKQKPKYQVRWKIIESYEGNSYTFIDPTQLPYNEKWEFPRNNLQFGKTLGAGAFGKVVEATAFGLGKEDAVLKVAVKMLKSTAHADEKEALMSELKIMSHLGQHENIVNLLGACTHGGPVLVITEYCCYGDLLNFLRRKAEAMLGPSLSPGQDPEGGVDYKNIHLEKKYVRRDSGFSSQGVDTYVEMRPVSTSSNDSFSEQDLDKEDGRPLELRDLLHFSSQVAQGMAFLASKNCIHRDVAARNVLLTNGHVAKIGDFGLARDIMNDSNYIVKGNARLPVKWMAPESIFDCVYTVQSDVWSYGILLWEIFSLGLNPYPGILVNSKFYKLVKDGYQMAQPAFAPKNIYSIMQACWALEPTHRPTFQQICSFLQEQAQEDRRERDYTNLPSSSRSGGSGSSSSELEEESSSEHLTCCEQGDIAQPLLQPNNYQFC
Chain of Serine/threonine-protein kinase Nek7 (Homo sapiens) (Q8TDX7 whole entry, looked up): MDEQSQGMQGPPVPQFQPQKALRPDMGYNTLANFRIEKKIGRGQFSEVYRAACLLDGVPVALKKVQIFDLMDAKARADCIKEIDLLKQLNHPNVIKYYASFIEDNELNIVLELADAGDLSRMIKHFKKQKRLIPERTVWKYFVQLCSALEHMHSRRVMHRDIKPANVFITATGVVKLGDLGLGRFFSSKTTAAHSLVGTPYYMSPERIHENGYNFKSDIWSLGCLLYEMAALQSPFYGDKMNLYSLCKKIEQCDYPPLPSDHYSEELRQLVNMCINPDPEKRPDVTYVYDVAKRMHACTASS
Chain of Vascular endothelial growth factor receptor 3 (Homo sapiens) (P35916 whole entry): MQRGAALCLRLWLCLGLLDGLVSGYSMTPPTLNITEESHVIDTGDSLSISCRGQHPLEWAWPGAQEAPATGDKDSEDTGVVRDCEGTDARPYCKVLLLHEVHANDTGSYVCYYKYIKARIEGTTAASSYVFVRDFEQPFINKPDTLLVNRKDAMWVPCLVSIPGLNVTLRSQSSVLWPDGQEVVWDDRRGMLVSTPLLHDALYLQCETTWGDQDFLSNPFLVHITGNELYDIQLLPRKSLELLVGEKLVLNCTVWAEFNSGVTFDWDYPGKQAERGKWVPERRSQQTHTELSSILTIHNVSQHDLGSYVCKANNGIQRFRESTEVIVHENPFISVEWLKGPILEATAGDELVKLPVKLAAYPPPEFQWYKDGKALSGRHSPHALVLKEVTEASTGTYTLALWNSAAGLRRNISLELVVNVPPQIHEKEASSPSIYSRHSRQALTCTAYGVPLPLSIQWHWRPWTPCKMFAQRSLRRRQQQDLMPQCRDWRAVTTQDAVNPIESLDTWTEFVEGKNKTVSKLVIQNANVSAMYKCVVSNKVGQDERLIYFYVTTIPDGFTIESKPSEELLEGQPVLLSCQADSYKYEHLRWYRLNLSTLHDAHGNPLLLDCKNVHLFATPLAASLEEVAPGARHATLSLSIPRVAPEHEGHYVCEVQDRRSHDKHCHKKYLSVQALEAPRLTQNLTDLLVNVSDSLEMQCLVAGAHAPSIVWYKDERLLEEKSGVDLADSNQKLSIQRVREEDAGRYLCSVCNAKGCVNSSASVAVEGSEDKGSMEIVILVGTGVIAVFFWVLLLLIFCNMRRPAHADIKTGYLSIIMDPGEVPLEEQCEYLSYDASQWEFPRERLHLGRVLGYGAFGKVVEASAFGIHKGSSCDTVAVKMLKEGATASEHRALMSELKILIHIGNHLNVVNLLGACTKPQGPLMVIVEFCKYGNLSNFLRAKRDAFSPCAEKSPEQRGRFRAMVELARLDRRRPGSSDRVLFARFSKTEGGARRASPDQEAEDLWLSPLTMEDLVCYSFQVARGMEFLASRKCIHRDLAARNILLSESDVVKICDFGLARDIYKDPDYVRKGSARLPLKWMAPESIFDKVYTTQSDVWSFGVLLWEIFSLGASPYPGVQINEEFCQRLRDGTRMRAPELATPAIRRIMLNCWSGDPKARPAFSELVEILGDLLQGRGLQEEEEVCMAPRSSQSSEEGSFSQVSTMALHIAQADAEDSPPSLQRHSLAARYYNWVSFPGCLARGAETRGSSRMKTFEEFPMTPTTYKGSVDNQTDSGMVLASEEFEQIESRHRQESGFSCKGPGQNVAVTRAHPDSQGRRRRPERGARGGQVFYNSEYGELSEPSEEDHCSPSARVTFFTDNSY
Chain of Serine/threonine-protein kinase Nek6 (Homo sapiens) (Q9HC98 whole entry): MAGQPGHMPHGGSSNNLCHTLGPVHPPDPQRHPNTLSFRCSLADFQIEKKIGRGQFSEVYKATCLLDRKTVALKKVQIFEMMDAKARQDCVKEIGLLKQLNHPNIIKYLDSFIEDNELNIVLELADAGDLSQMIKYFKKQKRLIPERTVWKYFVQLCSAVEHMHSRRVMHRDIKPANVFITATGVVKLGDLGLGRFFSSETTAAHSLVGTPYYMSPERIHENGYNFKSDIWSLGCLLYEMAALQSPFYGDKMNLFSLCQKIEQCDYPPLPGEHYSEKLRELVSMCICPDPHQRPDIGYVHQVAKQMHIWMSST
Chain of Serine/threonine-protein kinase PLK1 (Homo sapiens) (P53350 whole entry): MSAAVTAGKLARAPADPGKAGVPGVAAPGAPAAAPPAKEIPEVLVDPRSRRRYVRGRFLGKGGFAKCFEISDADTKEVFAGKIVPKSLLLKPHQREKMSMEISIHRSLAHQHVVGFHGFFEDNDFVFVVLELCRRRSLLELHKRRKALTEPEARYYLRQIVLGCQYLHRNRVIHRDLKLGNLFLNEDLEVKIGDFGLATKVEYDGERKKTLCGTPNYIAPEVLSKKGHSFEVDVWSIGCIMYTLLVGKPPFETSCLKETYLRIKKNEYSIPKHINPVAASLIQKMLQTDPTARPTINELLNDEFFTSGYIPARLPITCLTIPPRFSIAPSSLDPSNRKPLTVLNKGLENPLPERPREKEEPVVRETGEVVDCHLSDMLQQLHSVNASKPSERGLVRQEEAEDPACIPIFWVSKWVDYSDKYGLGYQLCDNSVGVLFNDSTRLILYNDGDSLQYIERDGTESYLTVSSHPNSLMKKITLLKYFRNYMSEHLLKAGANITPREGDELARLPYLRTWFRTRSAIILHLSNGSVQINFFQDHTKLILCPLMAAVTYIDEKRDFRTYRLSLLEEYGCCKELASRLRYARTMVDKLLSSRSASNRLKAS

The term inhibition denotes the change of the read-out against control, counted positive when it falls. On to `COc1cc(N2CCN(C(C)C)CC2)ccc1Nc1nc(Nc2cccc3ncccc23)c2cc[nH]c2n1`, for which the inhibition in test [1] was 0.88%; in test [2] it was -0.11%; in [3], 0.84%; in test [4], -0.73%; in test [5], -0.48%; in test [6], -0.86%. In addition, the inhibition in test [7] is -2.27%; in [8], 1.54%; in test [9], -0.41%; in [10], 4.56%; in test [11], -1.45%; in test [12], -0.26%. Further, the inhibition is 0.8% in test [13]; 52.1% in test [14]; 1.87% in test [15]; 0.19% in test [16]; 0.22% in [17]; 1.9% in test [18]. The inhibition in [19] is 3.33%; in [20], 2.06%.
